# Laboratory results as given in PubChem BioAssay.
# Activity calls are given as the source filed them.
# Key:
# [1] = test system: PRMT1 (protein arginine N-methyltransferase 1); assay: small molecules binding arginine methyltransferase PRMT1 – biochemical, small-molecule microarray, 635 nm fluorescence, primary screen (AID 1088); details: higher = more signal;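 also: binding of Prmt1 protein to compounds spotted on small-molecule microarray slides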
# [2] = growth effects on S. cerevisiae YJM789 – YJM789 clinical isolate, OD600, 24 h, basal, primary screen (AID 1089); details: higher = more signal, called active from +8 up or from −8 down;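 also: growth of clinical yeast isolate S. cerevisiae YJM 789 seeded 1000 cells per well; test concentration not given here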
# [3] = S. pombe growth modifiers, basal conditions – strain 972, OD600, 24 h, no modulator, primary screen (AID 1090);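 also: basal condition with compound alone and no growth modifier present; test concentration not given here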; details: S. pombe 972 growth, higher = more signal, called active from +8 up or from −8 down
# [4] = budding yeast growth modifiers under rapamycin – strain BY4716, OD600, 96 h, primary screen (AID 1091); also: test concentration not given here; details: S. cerevisiae BY4716 + rapamycin, higher = more signal, called active from +8 up or from −8 down
# [5] = target: Torsin-1A-interacting protein 2 (Homo sapiens) (UniProt Q8NFQ8); assay: small molecules binding lysate-expressed LULL1 – cell lysate, human LULL1 lysate, 635/667 nm fluorescence, primary screen (AID 1092); details: small-molecule microarray, hLULL1 lysate binding, 635 nm fluorescence; higher = more signal;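 also: probe is lysate of COS7 cells overexpressing human LULL1; score merges per-feature 667 nm fluorescence with signal-to-noise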
# Torsin-1A-interacting protein 2 (Homo sapiens), sequence (Q8NFQ8 whole entry, looked up): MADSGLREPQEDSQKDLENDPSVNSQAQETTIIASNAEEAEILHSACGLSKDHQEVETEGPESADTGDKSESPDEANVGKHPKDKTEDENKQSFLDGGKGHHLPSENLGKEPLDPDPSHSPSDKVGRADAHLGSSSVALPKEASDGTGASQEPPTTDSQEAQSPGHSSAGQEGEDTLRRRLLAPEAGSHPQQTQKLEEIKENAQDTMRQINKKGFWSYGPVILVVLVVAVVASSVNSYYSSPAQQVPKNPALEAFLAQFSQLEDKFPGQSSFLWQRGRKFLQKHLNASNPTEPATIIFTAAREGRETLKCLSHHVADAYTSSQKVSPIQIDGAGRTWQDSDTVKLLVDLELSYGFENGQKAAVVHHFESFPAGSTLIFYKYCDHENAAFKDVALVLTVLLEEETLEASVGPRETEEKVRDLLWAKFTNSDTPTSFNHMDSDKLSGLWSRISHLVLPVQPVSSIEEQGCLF
# [6] = optical density change of DRC41 E. coli – strain DRC41, OD650, 24 h, E. coli filamentation project, primary screen (AID 1093);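 also: MC1000 strain lacking acrAB efflux and sulA so SOS filamentation is blocked; test concentration not given here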; details: E. coli DRC41 growth, higher = more signal, called active from +8 up or from −8 down
# [7] = probe aLefty2 binding to arrayed compounds – biochemical, biotinylated probe, 635/667 nm fluorescence, primary screen (AID 1094); details: small-molecule microarray, higher = more signal;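 also: score merges spot fluorescence near 667 nm with spot signal-to-noise ratio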
# [8] = test system: Noggin (protein binding on small-molecule microarray); assay: small molecules binding Noggin protein – biochemical, 635/667 nm fluorescence, primary screen (AID 1095); details: 635 nm fluorescence, higher = more signal;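 also: score merges 667 nm feature fluorescence with signal to noise over triplicate slides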
# [9] = target: Neurogenic locus notch homolog protein 3 (Homo sapiens) (UniProt Q9UM47); assay: small molecules binding NOTCH3 protein – biochemical, 635/667 nm fluorescence, primary screen (AID 1096); details: small-molecule microarray, 635 nm fluorescence, higher = more signal
# Neurogenic locus notch homolog protein 3 (Homo sapiens), sequence (Q9UM47 whole entry, looked up): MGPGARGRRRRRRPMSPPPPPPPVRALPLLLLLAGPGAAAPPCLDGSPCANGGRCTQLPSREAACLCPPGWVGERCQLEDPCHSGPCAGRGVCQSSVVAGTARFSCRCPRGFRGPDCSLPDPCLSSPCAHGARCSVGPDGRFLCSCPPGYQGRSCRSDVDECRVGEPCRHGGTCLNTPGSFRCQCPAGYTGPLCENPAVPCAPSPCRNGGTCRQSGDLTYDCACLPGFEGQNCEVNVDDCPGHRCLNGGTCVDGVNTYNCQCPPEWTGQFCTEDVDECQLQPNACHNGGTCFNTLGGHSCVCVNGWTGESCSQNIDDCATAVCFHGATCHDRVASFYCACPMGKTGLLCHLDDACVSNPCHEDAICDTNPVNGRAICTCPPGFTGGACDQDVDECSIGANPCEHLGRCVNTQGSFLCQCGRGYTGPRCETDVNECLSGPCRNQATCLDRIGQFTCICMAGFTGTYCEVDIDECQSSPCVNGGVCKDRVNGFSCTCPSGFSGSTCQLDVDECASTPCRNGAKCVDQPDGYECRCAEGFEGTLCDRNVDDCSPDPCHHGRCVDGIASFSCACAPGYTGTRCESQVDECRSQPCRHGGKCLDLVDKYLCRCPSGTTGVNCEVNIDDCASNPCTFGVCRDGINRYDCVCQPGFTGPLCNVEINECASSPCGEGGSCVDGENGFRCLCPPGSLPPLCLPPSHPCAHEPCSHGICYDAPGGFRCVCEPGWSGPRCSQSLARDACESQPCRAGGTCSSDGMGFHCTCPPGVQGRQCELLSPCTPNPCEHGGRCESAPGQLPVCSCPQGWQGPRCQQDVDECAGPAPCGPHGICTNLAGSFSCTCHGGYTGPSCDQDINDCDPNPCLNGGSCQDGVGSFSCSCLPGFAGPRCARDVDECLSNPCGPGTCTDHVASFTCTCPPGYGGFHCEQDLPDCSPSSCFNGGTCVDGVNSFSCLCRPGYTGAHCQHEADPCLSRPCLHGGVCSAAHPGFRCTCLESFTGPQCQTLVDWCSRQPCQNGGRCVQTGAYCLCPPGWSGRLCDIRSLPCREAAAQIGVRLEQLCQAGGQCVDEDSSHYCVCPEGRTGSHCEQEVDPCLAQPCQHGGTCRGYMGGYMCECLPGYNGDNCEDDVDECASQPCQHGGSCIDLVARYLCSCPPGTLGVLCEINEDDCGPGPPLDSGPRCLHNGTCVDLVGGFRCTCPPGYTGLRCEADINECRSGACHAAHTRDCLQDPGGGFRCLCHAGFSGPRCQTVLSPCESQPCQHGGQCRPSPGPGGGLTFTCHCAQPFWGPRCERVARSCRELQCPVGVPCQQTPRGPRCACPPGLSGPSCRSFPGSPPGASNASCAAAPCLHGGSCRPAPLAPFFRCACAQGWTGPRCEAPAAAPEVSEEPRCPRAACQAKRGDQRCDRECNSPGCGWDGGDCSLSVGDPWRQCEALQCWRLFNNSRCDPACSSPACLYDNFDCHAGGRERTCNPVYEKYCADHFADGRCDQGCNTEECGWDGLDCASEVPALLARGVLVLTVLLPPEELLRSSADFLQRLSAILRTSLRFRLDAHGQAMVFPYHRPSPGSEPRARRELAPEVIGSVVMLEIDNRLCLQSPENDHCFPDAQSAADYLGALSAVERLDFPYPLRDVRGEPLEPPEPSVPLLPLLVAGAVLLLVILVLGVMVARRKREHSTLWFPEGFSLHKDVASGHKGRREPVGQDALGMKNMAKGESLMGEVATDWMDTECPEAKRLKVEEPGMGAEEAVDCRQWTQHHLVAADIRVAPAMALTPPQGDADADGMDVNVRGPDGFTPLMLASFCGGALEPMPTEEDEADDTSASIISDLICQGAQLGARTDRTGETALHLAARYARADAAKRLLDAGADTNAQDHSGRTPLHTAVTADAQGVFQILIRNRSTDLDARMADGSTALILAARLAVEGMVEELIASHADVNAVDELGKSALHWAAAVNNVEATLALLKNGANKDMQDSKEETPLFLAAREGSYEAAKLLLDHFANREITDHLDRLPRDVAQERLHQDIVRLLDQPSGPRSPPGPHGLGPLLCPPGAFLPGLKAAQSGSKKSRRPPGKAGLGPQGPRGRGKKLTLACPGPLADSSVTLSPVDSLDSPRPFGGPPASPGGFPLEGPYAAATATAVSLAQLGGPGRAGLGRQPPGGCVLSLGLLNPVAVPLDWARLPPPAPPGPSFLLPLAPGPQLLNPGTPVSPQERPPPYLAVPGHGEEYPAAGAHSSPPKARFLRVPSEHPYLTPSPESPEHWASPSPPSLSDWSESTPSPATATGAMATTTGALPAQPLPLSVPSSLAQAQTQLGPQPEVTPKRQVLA
# [10] = probe aEGFR binding to arrayed compounds – biochemical, biotinylated probe, 635/667 nm fluorescence, primary screen (AID 1097); details: small-molecule microarray, higher = more signal;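 also: probe is a biotinylated anti-EGFR antibody binding compounds printed on slides; score combines fluorescence near 667 nm and signal to noise of each spot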
Compound,composite z-score [1],z-score [2],z-score [3],z-score [4],composite z-score [5],z-score [6],composite z-score [7],composite z-score [8],composite z-score [9],composite z-score [10]
O=C1NC(=O)C2C1C=CC(C(O)c1cccs1)N2Nc1ccc(Cl)cc1Cl (stereo not given),0.407,1.01 (inactive),0.186 (inactive),1.74 (inactive),2.37,-0.0056 (inactive),-0.0333,-0.394,-0.23,-0.0476
CC1(C)[C@@H]2CC(C(O)C3C=CC4C(=O)N(c5ccccc5)C(=O)C4N3Nc3ccc([N+](=O)[O-])cc3)=C[C@H]1C2 (stereo not given in full),1.55,-0.0209 (inactive),0.287 (inactive),2.09 (inactive),3.71,-0.692 (inactive),0.109,0.375,1.03,0.184
C=C(CCCC)/C(=C/C[C@@H](OC(C)=O)c1ccc(OCCO)cc1)c1cnc2ccccc2c1,1.56,0.273 (inactive),-1.44 (inactive),-0.245 (inactive),2.01,0.796 (inactive),-0.132,0.542,0.857,0.0507
O=C1N(Cc2ccccc2)c2ccccc2[C@@H]2OC(c3ccc(OCCCO)cc3)=N[C@]12CCS(=O)(=O)c1ccccc1,1.5,0.805 (inactive),1.11 (inactive),7.05 (inactive),2.98,0.0515 (inactive),0.169,1.11,0.783,0.0248
NC(=O)NCC#Cc1ccc2c(c1)[C@]1(C(=O)N2)[C@H](c2ccccc2OCCO)N2[C@H](c3ccccc3)[C@H](c3ccccc3)OC(=O)[C@H]2[C@@H]1C(=O)Nc1nc2ccccc2s1,1.24,1.99 (inactive),1.61 (inactive),3.78 (inactive),2.49,1.15 (inactive),-0.0416,0.288,0.773,-0.178
O=C(N1CCCCC1)[C@]1(Cc2ccccc2)N=C(c2ccc(OCCCO)cc2)O[C@@H]1c1ccccc1,1.28,-0.425 (inactive),-1.52 (inactive),3.64 (inactive),2.84,-0.331 (inactive),0.18,-0.281,0.586,0.303
CCCC[C@H]1OB(O)C[C@H]2C1=C(COC)C[C@H]1C(=O)N(C)C(=O)[C@H]12,-0.15,-0.937 (inactive),-0.775 (inactive),-0.635 (inactive),0.0079,-0.908 (inactive),-0.157,1.08,0.769,-0.139
C[N+](C)(C)CCCCNC(=O)[C@@H]1C[C@@H]2C(=O)N[C@@H](Cc3ccccc3)C(=O)N2[C@@H]1c1cccc(OCCO)c1,0.402,0.534 (inactive),-0.642 (inactive),-1.14 (inactive),1.42,1.07 (inactive),-0.0333,0.692,-0.0417,-0.169
C=CCC(OC(C)=O)[C@@H]1[C@@H](N(Cc2ccc(-c3ccccc3)cc2)C(=O)Cc2ccc(OC)cc2)c2cc(OCCCO)ccc2N1C(=O)Cc1ccc2ccccc2c1 (stereo not given in full),-0.137,-0.74 (inactive),-0.619 (inactive),-0.238 (inactive),1.09,-0.263 (inactive),-0.153,-0.688,-0.0042,-0.177
